“And” between values parts separate entries of the source, which are not always exact repeats. Equal entries are not always repeated. Results filed as inconclusive are left out. The source made the active and inactive calls. Unless noted, cut-off not given; nearly all actives show AC50 up to about 26 µM.

Assay [1] is described as follows: viability loss in pontine glioma line – cell-based, SU-DIPG-XXV, MIPE5.0, CellTiter-Glo, qHTS, dose response (AID 1347065).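 Further: cells exposed to compound for 48 hours before ATP readout.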 To be noted: CellTiter-Glo ATP luminescence.
A short description of assay [2]: SU-DIPG-VI glioma cell viability, MIPE4.0 library, CellTiter-Glo luminescence, qHTS (AID 1347066; cut-off not given, nearly all actives have AC50 up to about 30 µM;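 further: cells exposed to compound for 48 hours before readout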). To be noted: CellTiter-Glo ATP luminescence.
A short description of assay [3]: JHH-DIPG-1 glioma cell viability, MIPE5.0 library, CellTiter-Glo luminescence, qHTS (AID 1347067).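 Further: cells exposed to compound for 48 hours before readout.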 As to conditions: JHH-DIPG-1 glioma viability, CellTiter-Glo ATP luminescence.
The nature of assay [4]: SU-DIPG-XXV glioma cell viability, MIPE5.0 library, qHTS (AID 1347068; cut-off not given, nearly all actives have IC50 up to about 30 µM).
The nature of assay [5]: phospholipid biosynthesis inhibitors in animal cells, primary screen, cell-based, LOPAC library, screen 4 (AID 1347384; call rule not given here). As to conditions: phospholipid biosynthesis inhibition screen, at 10 µM.
Assay [6] in a line: survival rescue of mitochondrial mutant cells in low glucose, primary screen, MELAS cybrids, Rieske KO mouse fibroblasts, CellTiter-Glo (AID 1508586;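 active means mean z-score across replicates of 1.96 or higher in either the MELAS or the Rieske mutant cell line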;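 further: z relative to plate mean and SD of compound and empty wells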).
Assay [7] addresses NAD(+) hydrolase SARM1 (Homo sapiens) (UniProt Q6SZW1). Description: SARM1 TIR NADase inhibitors, cell lysate, NAD-Glo luminescence (AID 1508614;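 active means compound whose remaining NAD level is above about 45 nM, limit read from the data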). As to conditions: SAM-TIR HEK293T lysate NADase, at 1 µM, stronger effect = higher value.
Assay [8] has as its target Mitogen-activated protein kinase 7 (Homo sapiens) (UniProt Q13164). Description: ERK5 transactivation activators in reporter cells, primary screen, cell-based, HTS (AID 1508626;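 active means luciferase signal above three times the same-plate solvent-only control wells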;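 further: luciferase driven by Gal4-ERK5 fusion binding five Gal4 sites before minimal TATA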). To be noted: HeLa Gal4-ERK5 transactivation, 18 h, at 5 µM, stronger effect = higher value.
Assay [9] is described as follows: viability rescue of complex I mutant cybrids, primary screen, cell-based, galactose medium, ATP luminescence (AID 1645843;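 active means z-score of at least 1.8 in each of two replicates, scored against plate mean and spread of sample wells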;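 further: positive z means more ATP and so rescue of galactose-driven cybrid death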). To be noted: complex I mutant cybrid cells, 72 h, stronger effect = higher value.
A short description of assay [10]: inhibitors of Cryptococcus chitosan production, flow cytometry, Cibacron Brilliant Red staining (AID 1347148; call rule not given here;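 further: compound exposure lasted three days at 37 degrees C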). As to conditions: Cryptococcus neoformans chitosan, stronger effect = lower value; at 10 µM unless noted.
Setting [11] is: MELAS cybrid survival, CellTiter-Glo 48 h, stronger effect = higher value.
The mark [12] stands for this setting: Rieske KO mouse fibroblast survival, CellTiter-Glo 72 h.

Mitogen-activated protein kinase 7 (Homo sapiens), sequence (Q13164 whole entry, looked up, the tested form may be a part): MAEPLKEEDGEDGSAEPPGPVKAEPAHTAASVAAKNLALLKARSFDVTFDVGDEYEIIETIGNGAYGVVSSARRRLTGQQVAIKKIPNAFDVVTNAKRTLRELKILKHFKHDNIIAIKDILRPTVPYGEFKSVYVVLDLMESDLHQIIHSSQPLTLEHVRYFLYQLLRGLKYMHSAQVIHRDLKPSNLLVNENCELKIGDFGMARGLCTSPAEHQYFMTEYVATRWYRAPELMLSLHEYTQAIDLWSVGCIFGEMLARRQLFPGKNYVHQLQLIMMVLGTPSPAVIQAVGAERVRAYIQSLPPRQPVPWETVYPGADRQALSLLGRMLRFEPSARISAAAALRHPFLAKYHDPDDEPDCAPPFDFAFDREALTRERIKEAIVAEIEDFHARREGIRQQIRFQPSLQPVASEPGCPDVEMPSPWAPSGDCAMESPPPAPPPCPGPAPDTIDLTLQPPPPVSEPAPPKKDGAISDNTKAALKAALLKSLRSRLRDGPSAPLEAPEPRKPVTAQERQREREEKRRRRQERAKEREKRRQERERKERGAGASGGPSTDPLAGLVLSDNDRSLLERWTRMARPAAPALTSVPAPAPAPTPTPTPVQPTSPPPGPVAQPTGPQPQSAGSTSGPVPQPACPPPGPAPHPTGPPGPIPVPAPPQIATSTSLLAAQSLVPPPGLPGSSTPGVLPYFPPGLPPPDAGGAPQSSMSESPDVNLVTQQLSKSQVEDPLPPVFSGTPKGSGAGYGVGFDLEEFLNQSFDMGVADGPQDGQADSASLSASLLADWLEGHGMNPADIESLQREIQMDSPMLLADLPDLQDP
NAD(+) hydrolase SARM1 (Homo sapiens), sequence (Q6SZW1 whole entry, looked up, the tested form may be a part): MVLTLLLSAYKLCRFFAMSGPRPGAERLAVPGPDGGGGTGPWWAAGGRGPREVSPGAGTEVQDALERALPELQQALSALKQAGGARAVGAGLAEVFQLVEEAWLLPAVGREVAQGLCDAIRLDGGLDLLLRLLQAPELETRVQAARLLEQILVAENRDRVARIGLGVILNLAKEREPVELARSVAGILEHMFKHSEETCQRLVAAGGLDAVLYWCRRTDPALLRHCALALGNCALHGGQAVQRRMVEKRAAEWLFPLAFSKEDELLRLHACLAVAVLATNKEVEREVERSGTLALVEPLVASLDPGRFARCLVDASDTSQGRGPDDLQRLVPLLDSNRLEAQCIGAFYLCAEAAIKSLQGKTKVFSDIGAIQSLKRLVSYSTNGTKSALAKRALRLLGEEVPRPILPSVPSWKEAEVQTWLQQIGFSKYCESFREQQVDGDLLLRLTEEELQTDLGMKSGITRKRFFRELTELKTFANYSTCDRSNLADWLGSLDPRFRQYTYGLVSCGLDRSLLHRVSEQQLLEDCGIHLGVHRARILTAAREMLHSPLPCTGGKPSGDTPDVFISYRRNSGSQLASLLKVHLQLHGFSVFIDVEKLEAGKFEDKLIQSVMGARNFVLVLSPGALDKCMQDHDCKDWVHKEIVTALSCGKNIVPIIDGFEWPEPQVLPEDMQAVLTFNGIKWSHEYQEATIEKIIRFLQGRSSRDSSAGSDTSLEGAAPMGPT

Regarding `CC[N+](CC)(CC)CCOc1cccc(OCC[N+](CC)(CC)CC)c1OCC[N+](CC)(CC)CC`, the outcome in [1], in [2], in assay [3], in [4] and in assay [5] was inactive. Also, the z-score is -0.318 (inactive) and -0.405 (inactive) and -0.918 (inactive) in assay [6] (setting [11]); 0.619 and -0.334 and -0.59 in [6] (setting [12]); 0.34 (inactive) and 0.415 (inactive) in [9]. Moreover, the remaining NAD in assay [7] was 10 nM (inactive). The luciferase signal in [8] was 216 AU (active).

For `NC(=O)c1ncn([C@@H]2O[C@H](CO)[C@@H](O)[C@H]2O)n1`, the outcome in assay [1], in [2], in [3], in assay [4] and in assay [5] was inactive. The z-score was -1.67 (inactive) and -1.08 (inactive) in assay [6] (setting [11]); -1.02 and -1.08 in assay [6] (setting [12]); 0.88 (inactive) and 1.56 (inactive) in [9]. Also, the remaining NAD in assay [7] was 10 nM (inactive). For the same molecule, the luciferase signal in assay [8] was 36 AU (inactive).

In the case of `CCOC(=O)C(C)(C)Oc1ccc(Cl)cc1`, the call in [1], in assay [2], in assay [3], in assay [4] and in assay [5] was inactive. Moreover, the fold fluorescence in assay [10] is 5.04 (inactive). Further, the z-score in [6] (setting [11]) is 0.307 (inactive) and -1.09 (inactive); in [6] (setting [12]), -0.506 and -1.36; in assay [9], 0.15 (inactive) and 0.675 (inactive). Besides, in [7], the remaining NAD is 10 nM (inactive). The luciferase signal in [8] is 44 AU (inactive).

Take `CCCCCN(C)CCC(O)(P(=O)(O)O)P(=O)(O)O`: the result in [1], in assay [2], in assay [3], in [4] and in [5] was inactive. Besides, in assay [7], the remaining NAD is 10 nM (inactive).

Turning to `CC(=O)Oc1ccccc1C(=O)O`, the molecule was classed as inactive in assay [1], in assay [2], in assay [3], in assay [4] and in assay [5]. Further, the z-score in assay [6] (setting [11]) was -0.282 (inactive) and -0.31 (inactive) and 0.455 (inactive); in assay [6] (setting [12]) it was 0.817 and -0.843 and -0.759; in assay [9], 0.51 (inactive) and 0.115 (inactive). In assay [7], the remaining NAD was 10 nM (inactive). Further, the luciferase signal in [8] was 92 AU (inactive).

With `CC1(C)NC(=O)N(c2ccc([N+](=O)[O-])c(C(F)(F)F)c2)C1=O`, the call in assay [1], in assay [2], in assay [3], in assay [4] and in assay [5] was inactive. In addition, the z-score was 1.34 (inactive) in assay [6] (setting [11]); -0.252 in [6] (setting [12]); -0.59 (inactive) and -0.55 (inactive) in assay [9]. Further, the remaining NAD in assay [7] was 10 nM (inactive). Moreover, in assay [8], the luciferase signal is 100 AU (inactive).

For the origin of these results see PubChem BioAssay.
